# Test results reported in the supplement of paper PMC13380429.
# Experiments:
# [1] = test system: Vero E6 infected with SARS-CoV-2; assay: morphology score (similarity to uninfected cells); higher = more like uninfected cells; settings: 24 h
# [2] = test system: Vero E6 infected with SARS-CoV-2; assay: SARS-CoV-2 infection rate relative to infected DMSO; higher = more infection, active = 60 or less; settings: 24 h
structure (smiles),measurement,setting,value
Cc1ccccc1C(C(=O)NC1CCCCC1)N(C(=O)Cn1ccnc1C)c1cccc(F)c1 (stereo unspecified) (10 µM),morphology score,[1],0.177
same,SARS-CoV-2 infection rate,[2],108% (inactive)
O=C(Nc1ccc(C(O)(C(F)(F)F)C(F)(F)F)cc1)c1ccc(C(F)(F)F)cc1 (10 µM),morphology score,[1],0.265
same,SARS-CoV-2 infection rate,[2],85% (inactive)
Cc1noc(C)c1-c1ccc(-c2cc(C(N)=O)c(NC(N)=O)s2)c(O[C@H]2CCNC2)c1 (10 µM),morphology score,[1],0.0267
same,SARS-CoV-2 infection rate,[2],104% (inactive)
